The structures appear in SMILES notation. Records with an inconclusive call do not appear. Calls of active or inactive are those of the source. How the source made its calls: active means hit-call score of the fitted dose curve at least 0.9, where 1 is the maximum; inconclusive means response in the unintended direction; inactive means score below 0.9.

This assay can be described thus: ACEA_ER_80hr: ACEA Biosciences xCELLigence Real-Time Cell Analysis on Estrogen Receptor Agonism for Proliferation (AID 2282667). Conditions: T47D proliferation, impedance (xCELLigence), 80 h. Put shortly: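 T47D human breast cells were seeded on electrode plates, monitored overnight, then exposed continuously to compounds in eight-point 1:4 dilutions from 100 uM (max 0.5% DMSO). Impedance-based growth was read at 80 h, fitted upward relative to DMSO.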
`CC(=O)Oc1c(C)c(C)c2c(c1C)CC[C@@](C)(CCC[C@H](C)CCC[C@H](C)CCCC(C)C)O2`: the outcome was inactive.
Still for that read-out and setting: the same measure for `C=CCOC(=O)/C=C\C(=O)OCC=C`: “inactive”.
On the same count and under the same terms, the same measure for `CC(=O)Nc1cc(S(=O)(=O)O)cc2cc(S(=O)(=O)O)c(N=Nc3ccccc3)c(O)c12`: “inactive”; for `CC(=O)OC/C=C(C)/C=C/C=C(C)/C=C/C1=C(C)CCCC1(C)C`: “inactive”.
As to `CCC(C)(C)C1CCC(OC)CC1` (configuration not stated), the result was inactive.
The same measure, in the same setting: the value for `CC(=O)c1ccc(C)cc1` was “inactive”.
By AC50 is commonly meant the concentration giving half of the maximal activity seen. On to `CC(C)=CC(=O)O`, for which the AC50 was 3270 nM (active).
As to `O=C(O)c1ccc(C(=O)O)c(C(=O)O)c1`, the compound was called inactive.
As for `O=C(O)CS`, the result was inactive.
`CCOCC(C)O` (configuration not stated): the call was inactive.
Still for that read-out and setting: the value for `CC(C)N(c1ccccc1)C(C)C` was “inactive”.
Same read-out and setting: the value for `CCCc1ccc(N)cc1` was “inactive”.
Still for that read-out and setting: the value for `C=CCS(=O)(=O)O` was “inactive”; that for `CC(=O)CC(C)(C)C1CCCCC1` was “inactive”.
In the case of `NC(=O)c1cnccn1`, the compound was classed as inactive.
With `CCCCOCCOC(=O)c1ccccc1C(=O)OCCOCCCC`, the call was inactive.
For the compound `CN(C)C(=O)Nc1ccccc1`, the compound was classed as inactive.
For `CCCCCCCCOS(=O)(=O)O`, the result was inactive.
Still for that read-out and setting: the value for `CCCCCCC(O)CCOC(C)=O` (configuration not stated) was “inactive”; that for `O=C(O)c1cccc(Cl)n1` was “inactive”.
As for `Cc1cc(O)c2c(c1)C(=O)c1cc(O)cc(O)c1C2=O`, the AC50 was 493 nM (active).
Consider `N=C1N=C(N)c2ccccc21`, for which the result was inactive.
Same read-out and setting: the same measure for `CC(C)C(=O)OCC=Cc1ccccc1`: “inactive”.
The same measure, in the same setting: the same measure for `CCCCCCCCCCCCOC(C)=O`: “inactive”.
Regarding `[Cl][Dy]([Cl])[Cl]`, the AC50 was 43 nM (active).
For `O=C1OC2(c3ccc(O)cc3Oc3cc(O)ccc32)c2ccccc21`, the compound was called inactive.
Turning to `Cc1cc(N)n(-c2ccccc2)n1`, the outcome was inactive.
